Granule exo inh = lytic granule exocytosis inhibition; TALL-104 LAMP-1 surface exposure, flow cytometry; cells stimulated with thapsigargin and PMA; inhibition, % at 10 µM; 360,000 compounds, 0.66% hits;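 active means inhibition above about 55%, limit read from the data; inconclusive means no clear call, values can overlap the other calls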
PP5 inh = blocks human protein phosphatase 5 activity; AID 1987; 320,000 compounds, 0.18% hits; purified PP5c, OMFP substrate fluorescence; P53041; inhibition, % at 6.7 µM;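 active means inhibition above the campaign's mean inhibition across all tested compounds plus 3 SD, cut at about 9.5% in these data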
SKKanGAS inh = SKKanGAS growth inhibition; S. pyogenes SKKanGAS, kanamycin growth, BacTiter-Glo, 6 h; 300,000 compounds, 1.3% hits; AID 1662; inhibition, % at 7.5 µM;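 active means mean replicate score, as percent of positive control median, at least 50; inconclusive means mean below 50 but one replicate at or above 50; inactive means mean and every replicate below 50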;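 further: strain carries kanamycin resistance gene driven by streptokinase promoter and grows in 40 µg/ml kanamycin; loss of luminescence reflects streptokinase promoter inhibition or plain growth inhibition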
IDE inh = cellular human IDE inhibition. P14735. inhibition, % at 5.59 µM. AID 434962. 320,000 compounds, 0.41% hits. HEK cells, FAbetaB cleavage, fluorescence polarization;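 active means percent inhibition above the average of all tested compounds plus 3 SD, set per screening campaign, cut at about 16% in these data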;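 further: IDE supplied by intact live HEK cells; FP after avidin binding of uncleaved biotin substrate so inhibition keeps polarization high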
PP1 inh = PP1-alpha (human) inhibition in PP5 counter-screen. AID 2235. inhibition, % at 6.7 µM. 320,000 compounds, 0.9% hits. P62136. purified PP1alpha, OMFP fluorescence;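 active means inhibition above the mean inhibition of all tested compounds plus 3 SD, computed separately for each screening campaign, cut at about 15% in these data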
IDE cell activ = IDE (human) activation, cell-based. HEK cells, FAbeta-B cleavage, fluorescence polarization; 0% vehicle, 100% cell-free pure enzyme wells. P14735. activation, % at 5.96 µM. 340,000 compounds, 0.073% hits;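 active means activation above the mean of all tested compounds plus 3 SD, set per screening campaign, cut at about 17% in these data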
Large screens that a line does not name were inactive. A selection: hits, their analogues and other compounds. The true share with any hit is near 2.8%.

CCCOc1ccc(C(=O)NCCC(=O)NCCCC(=O)O)cc1	none
CCCCn1[nH]c(-c2ccccc2)cc1=O	none
Cc1ccc(C(=O)CCc2ccc(N)cc2)cc1	none
Cc1ccc(S(=O)(=O)N2CCCCC2CCNC(=O)C(=O)NCC2CCCO2)cc1 (centres undefined)	PP1 inh 17.1 (no result: SKKanGAS inh)
COc1cccc(N2C(=O)c3cccnc3C2O)c1 (centres undefined)	none (no result: PP5 inh, IDE inh, PP1 inh)
Cn1c(=O)[nH]c(=O)c2c1nc(N1CCC(Cc3ccccc3)CC1)n2Cc1ccccc1	SKKanGAS inh 53.1
COc1ccc(N2CC(C(=O)N/N=C/c3cc([N+](=O)[O-])ccc3O)CC2=O)cc1 (centres undefined)	SKKanGAS inh 68.5
O=C(O)c1ccc2c(c1)C(=O)N(c1cc([N+](=O)[O-])ccn1)C2=O	none
O=C(NC(=S)Nc1ccc(Cl)c(C(=O)O)c1)c1cccc(COc2ccccc2)c1	SKKanGAS inh 56.0
COc1ccc(C(=O)NC(=S)Nc2ccc(N3CCOCC3)c(Cl)c2)cc1[N+](=O)[O-]	SKKanGAS inh 68.1
C/C(=N/Nc1ccnc2cc(Cl)ccc12)c1ccc(N)cc1	PP1 inh 16.9
CCCCCC/C(=N\NS(C)(=O)=O)c1ccccc1	none
COc1ccccc1N1CCN(Cc2cc(Br)c(O)c3ncccc23)CC1	SKKanGAS inh 82
COc1ccc2nc(N/C(N)=N/C(=S)Nc3c(C)cccc3C)nc(C)c2c1	SKKanGAS inh 51
CCOc1ccc2nc(NC(=O)c3ccoc3C)sc2c1	SKKanGAS inh 91.0
CN(C)CCCNc1nc2cc(-c3ccc4c(ccn4C)c3)sc2c(=O)n1C	none (no result: PP5 inh, SKKanGAS inh, IDE inh, PP1 inh, IDE cell activ)
Cc1cc(C)cc(CN2C(=O)NC3(CCCCCC3)C2=O)c1	none
CCOc1ccc2nc(NC(=O)c3ccccn3)sc2c1	SKKanGAS inh 80.8
C#CCOCCOCCOCCNc1nc(N2CCN(C(=O)[C@H]([C@@H](C)CC)n3cc([C@@H](N)Cc4ccc(O)cc4)nn3)CC2)nc(N2CCN(C(=O)[C@H](Cc3cc4ccccc4[nH]3)n3cc([C@@H](N)C(C)CC)nn3)CC2)n1 (some centres undefined)	none (no result: Granule exo inh, IDE cell activ)
CCOc1ccc(/C=N/NC(=O)c2cc3c(OC)cccc3[nH]2)cc1	PP1 inh 16.1
CC(NC(=O)C1CCN(C(=O)c2ccc(F)cc2)CC1)c1ccc(-n2ccnc2)cc1 (centres undefined)	none (no result: SKKanGAS inh)
CN(CCOc1ccccc1)CC(O)COCc1ccccc1F (centres undefined)	none
O=[N+]([O-])/C=C/c1cn(Cc2ccc(Cl)cc2)c2ccccc12	PP1 inh 16
O=[N+]([O-])c1cc(S(=O)(=O)Nc2ccccc2)ccc1N1CCN(c2ccccc2)CC1	SKKanGAS inh 50
CCc1cc(C(=O)N=Nc2c(O)[nH]c3ccc([N+](=O)[O-])cc23)c2ccccc2n1	PP1 inh 16
COc1ccc(NC(=O)c2ccc(-c3ccccc3)cc2)cc1NS(=O)(=O)c1ccc(F)cc1	IDE inh 21
COCc1cc(=O)n2[nH]cc(-c3ccsc3)c2n1	none
FC(F)(F)c1cc(-c2ccccc2)nc(N2CCCCC2)n1	SKKanGAS inh 84.3
Cc1cc(COC(=O)C2N3C(=O)[C@@H](NC(=O)COc4ccccc4)[C@H]3SC2(C)C)on1 (some centres undefined)	SKKanGAS inh 103
O=C(Cc1cccc2ccccc12)Nc1ccc(-c2cc3ccccc3oc2=O)cc1	PP1 inh 16.9
CCCc1ccc(OC(=O)c2ccc(O)cc2Cl)cc1	SKKanGAS inh 81
COc1ccc(C2CC(c3ccccc3)=NN2C(=O)c2cccs2)cc1 (centres undefined)	SKKanGAS inh 59
CCOc1ccc(S(=O)(=O)Nc2cccc(C(=O)N(C)Cc3cccc(OC)c3OC)c2)cc1	none
CCOC(=O)c1c(NC(=O)Cn2cnc3scc(-c4ccc(C)cc4)c3c2=O)sc(C)c1C	PP1 inh 16
Cc1cccc(Cn2cc(/C=C/[N+](=O)[O-])c3ccccc32)c1	PP1 inh 17
O=C(NC1CCN(Cc2ccccc2)CC1)c1cccc(S(=O)(=O)Nc2ccc(SC(F)F)cc2)c1	none (no result: PP5 inh, SKKanGAS inh, PP1 inh)
N=c1n(Cc2ccccc2)c2ccccc2n1CC(O)COc1ccc(Cl)cc1Cl (centres undefined)	IDE cell activ 20.4 (no result: PP5 inh, SKKanGAS inh, IDE inh, PP1 inh)
C#CCOCCOCCOCCNc1nc(N2CCN(C(=O)[C@H](Cc3cc4ccccc4[nH]3)n3cc([C@@H](N)Cc4ccc(O)cc4)nn3)CC2)nc(N2CCN(C(=O)[C@H](Cc3cc4ccccc4[nH]3)n3cc([C@@H](N)CC(C)C)nn3)CC2)n1	none (no result: Granule exo inh, PP5 inh, SKKanGAS inh, IDE inh, PP1 inh)
COc1ccc(Cc2nc3ccc(C(=O)NCCCSC)cc3o2)cc1OC	none
CC1CCCCN1S(=O)(=O)Cc1ccccc1Cl (centres undefined)	none (no result: PP5 inh, IDE inh, PP1 inh)
COc1ccc(C(C)=O)cc1COC(=O)c1cccnc1Cl	none
Cc1cc(NCCCn2ccnc2)n2ncc(-c3ccc(Cl)cc3)c2n1	none
CCC1(C2=CCCCC2)C(=O)NC(=S)N=C1N (centres undefined)	none (no result: PP5 inh, SKKanGAS inh, IDE inh, PP1 inh)
O=C(CCN1C(=O)/C(=C/c2ccccc2Cl)SC1=S)NNC(=O)c1ccccc1O	SKKanGAS inh 60
Cc1cccc(OCC(=O)Nc2ccccc2N2CCCC2)c1C	none
CCN(Cc1nc2cc(Cl)ccc2c(=O)[nH]1)C(=O)c1cccc(OCc2c(C)noc2C)c1	none (no result: SKKanGAS inh)
COc1ccc(-c2nc(SCc3ccccc3)n(S(C)(=O)=O)n2)cc1	PP5 inh 11.4
Cc1ccc(S(=O)(=O)OCCC2=CC(=O)CCN2Cc2ccccc2)cc1	IDE cell activ 20.6 (no result: PP5 inh, SKKanGAS inh, PP1 inh)
CC(=O)Nc1cc(NC(C)=O)cc(C(=O)OCC(=O)c2ccc3c(c2)NC(=O)CO3)c1	none
O=[N+]([O-])c1ccc(-c2cnc(SC(c3ccccc3)c3ccccc3)[nH]2)cc1	SKKanGAS inh 62
O=C(COc1ccc(F)cc1)Nc1nc(-c2cccnc2)cs1	none (no result: PP5 inh, SKKanGAS inh, IDE inh, PP1 inh, IDE cell activ)
CCCCn1c(O)c(C(CC)=Nc2ccc3c(c2)CCC3)c(=O)[nH]c1=O	SKKanGAS inh 53
O=c1oc(-c2ccccc2F)nc2c1cnn2-c1ccccc1	Granule exo inh 84.5
COc1ccccc1OCc1nnc(SCC(=O)c2cc(Cl)ccc2OC)o1	PP1 inh 17
O=C(Cn1nnc(-c2ccc(Cl)cc2)n1)NCc1ccco1	none
CCN1Cc2c(/C=C/c3ccccc3)nc3ccc(OC)cc3c2N(c2cccc(Cl)c2)C1	Granule exo inh 65
Nc1nonc1-c1nc2ccccc2n1CC(=O)N/N=C/c1ccc(-c2cccc(C(=O)O)c2)o1	SKKanGAS inh 67.8 (no result: PP5 inh, IDE inh, PP1 inh)
COc1ccc(Cl)cc1NC(=O)c1nnn(CC(=O)Nc2ccc(OC)c(OC)c2)c1N	none
NC(=O)CC(NC(=O)Cc1ccc(Cl)cc1)c1ccc(NCCOc2ccccc2)c([N+](=O)[O-])c1 (centres undefined)	none
COc1ccc(C(=O)Nc2nc3ccc(OC)cc3s2)cc1	none (no result: PP5 inh, IDE inh, PP1 inh)
Cc1ccc(C)c(NC(=S)NNc2ccc(F)cc2F)c1	Granule exo inh 84.0
CC(C)NC(=O)c1ccc(COc2ccc(C(C)(C)C)cc2)o1	Granule exo inh inconclusive
O=C(c1ccc(F)cc1)N1CCN=C1c1ccccc1	none

Screens as filed in PubChem.
